KB-V1 cytotox = qHTS assay for MDR1-selective chemotherapeutics: Primary screen using the drug-selected MDR subline cells KB-V1. Potency, µM (titrated, usually from 46.1 µM), actives largely listed as cytotoxic. KB-V1 MDR cells viability, CellTiter-Glo, 72 h. 400,000 tested, 3.4% active; note: nearly all actives have a fitted effect of over 60% in size
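In this primary screen, KB-V1 cells overexpressing P-gp are incubated with library compounds (lowest to highest concentration) for 72 h at 37 degrees C before a luminescent ATP viability read.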
MCF10A rereplic = A quantitative high throughput screen for small molecules that induce DNA re-replication in MCF 10a normal breast cells; MCF 10A DNA re-replication, Hoechst nuclear intensity, 48 h; Potency, µM (highest dose often 46.1 µM), hits mostly activators; 350,000 tested, 2.9% active; AID 624296, 2012; note: nearly all actives have a fitted effect of over 50% in size
SW480 rereplic = A quantitative high throughput screen for small molecules that induce DNA re-replication in SW480 colon adenocarcinoma cells; Potency, µM (series often up to 46.1 µM), hits mostly activators; 340,000 tested, 1.8% active; SW480 DNA re-replication, Hoechst DNA content imaging, 48 h; note: nearly all actives have a fitted effect of over 55% in size
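Image-based read-out: total Hoechst fluorescence of nuclei (405 nm excitation, 500-530 nm emission), with hits raising the fraction of high-intensity nuclei. SW480 colon cells incubated 48 hr with compounds at 37 C.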
KB-3-1 tox = qHTS assay for MDR1-selective chemotherapeutics: Primary screen using the parental adenocarcinoma cell KB-3-1. AID 1347075, 2019. KB-3-1 viability, CellTiter-Glo ATP luminescence, 72 h. Potency, µM (highest dose often 46.1 µM), actives largely listed as cytotoxic. 400,000 tested, 1.4% active; note: nearly all actives have a fitted effect of over 60% in size
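Using CellTiter-Glo luminescence, growth of non-resistant KB-3-1 adenocarcinoma cells is assessed 72 h after pin-tool compound addition at 37 °C. Normalized responses across the concentration series yield fitted curves.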
HT1080 IDH1KD tx = qHTS for induction of synthetic lethality in tumor cells producing 2HG: qHTS for the HT-1080-IDH1KD cell line. HT-1080 IDH1 knockdown viability, ATP luminescence, 48 h. Potency, µM (highest dose often 46.1 µM), usual class: cytotoxic. 360,000 tested, 2% active. AID 686971, 2013
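After a 2 h attachment period, IDH1KD HT-1080 cells took pin-transferred compound for 48 h at 37 °C; ATP-based luminescence after 10 min room-temperature reagent incubation reported viability.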
HT1080-NT tox = qHTS for induction of synthetic lethality in tumor cells producing 2HG: qHTS for the HT-1080-NT fibrosarcoma cell line. HT-1080-NT fibrosarcoma viability, CellTiter-Glo ATP luminescence, 48 h. Potency, µM (series often up to 46.1 µM), most hits filed as cytotoxic. 360,000 tested, 1.6% active;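 note: NT is the 2HG producing partner of a matched IDH1 knockdown line; nearly all actives have a fitted effect of over 55% in size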
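Toxicity toward the 2HG-producing NT line was scored as %Activity, normalised to DMSO and no-cell wells, from CellTiter-Glo luminescence after 48 hours' treatment.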
Numbers stand for hits; i = inactive; ? = inconclusive; nt = not tested or not shown; [ ] = another dose, or the depositor's remark. Rows were chosen to be rich in hits. Some 8% of all compounds tested hit in one or more screens of this group. Calls come from the whole dose curve; as a rule, active = well fitted curve in the direction sought with a large enough effect; inconclusive = small, poorly fitted or top-dose-only effect, or another doubt; inactive = no such curve, though single readings can be large; an effect the other way counts as inactive or inconclusive.

SMILES	KB-V1 cytotox	MCF10A rereplic	SW480 rereplic	KB-3-1 tox	HT1080 IDH1KD tx	HT1080-NT tox
COc1ccc(/C=C(/NC(=O)c2ccccc2)c2nc3ccc(Cl)cc3[nH]2)cc1OC	11.6µM	?	i	?	i	i
Cc1ccc(CSc2ncc(Cl)c(C(=O)NCCc3ccc(S(N)(=O)=O)cc3)n2)cc1	?	nt	nt	i	nt	nt
Cc1ccc(N(CC(=O)NCC(O)c2ccccc2)S(=O)(=O)c2ccc(C)cc2)cc1 (centres undefined)	i	i	i	i	i	i
O=C(c1[nH]ncc1-c1cccc(Br)c1)C1CO1 (centres undefined)	?	?	?	?	?	26µM
Cc1cc(NC(=O)c2coc(=O)c(Br)c2)ccc1C(C)C	i	?	?	i	21µM	?
O=C(Nc1nc2c(F)cccc2s1)C1CC1	i	i	i	i	i	i
CCOC(=O)c1ccccc1NS(=O)(=O)c1ccc(N2CCCCS2(=O)=O)cc1	i	nt	nt	i	nt	nt
COc1ccc(-c2cnc3c(NC=O)cc(-c4ccccc4OC)cn23)cc1OC	1.16µM	nt	nt	0.184µM	0.184µM	0.0461µM
CCCN(Cc1cccs1)C(=O)Nc1cc(C)cc(C)c1	i	nt	nt	i	nt	nt
COc1ccc(CC(=O)NC2CCCc3ccccc32)cc1 (centres undefined)	?	i	i	i	i	i
CN(C)CCSc1nnc2sc3ccccc3n12	i	i	i	?	i	i
COC(=O)Nc1ccc(S(=O)(=O)N2CCCc3cccc(O)c32)cc1	?	13µM	26µM	?	?	?
COc1ccc(C2c3c(ccc4ccccc34)Oc3ncn4nc(Cc5ccccc5)nc4c32)cc1OC (centres undefined)	i	i	i	i	?	i
O=C1NC(=O)/C(=C/c2ccccc2Oc2ccc(Cl)cc2)S1	i	?	i	i	i	i
CC(C)(C)c1ccc(C(=O)C[n+]2cc(Br)cc(Br)c2)cc1	i	nt	nt	i	nt	nt
O=C(NC(NC(=S)Nc1ccccc1Cl)C(Cl)(Cl)Cl)c1cccc(Cl)c1 (centres undefined)	21µM	?	?	?	?	?
CCOC(=O)c1c(NC(=O)C2COc3ccccc3O2)sc(C(C)=O)c1C (centres undefined)	i	i	i	i	i[9.24 µM]	i
COc1ccc(NC(=O)CSc2nc3ccccc3n2CC(=O)N2CCCC(C)C2)cc1 (centres undefined)	i	nt	nt	i	nt	nt
CC(=O)c1ccc(NC(=O)Nc2nnc(N3CCCC(C)C3)s2)cc1 (centres undefined)	i	nt	nt	i	nt	nt
Oc1ccc(CCNc2ncnc3ccc(Cl)cc23)cc1	?	8.2µM	i	i	?	i
O=C(CNC(=O)OCc1ccccc1)NC1CCCCCCC1	18µM	i	i	i	i	i
CCN(Cc1ccccc1)S(=O)(=O)c1ccc(C(=O)N(CCCN(C)C)c2nc3c(F)cccc3s2)cc1	i	?	?	i	i	i
c1ccc(CN2CCC(N3CCN(Cc4ccc5c(c4)OCO5)CC3)CC2)cc1	?	21µM	i	i	i	i
CC(C)c1cc(NC(=O)CCl)on1	i	?	?	?	26µM	18µM
CN(Cc1ccccc1)CC(O)COc1ccc(CNCc2ccc(Cl)s2)cc1 (centres undefined)	i	16µM	21µM	i	?	21µM
SMILES	KB-V1 cytotox	MCF10A rereplic	SW480 rereplic	KB-3-1 tox	HT1080 IDH1KD tx	HT1080-NT tox
Cc1cc(C)cc(NC(=O)c2cc(C)n(Cc3cccs3)c2C)c1	i	18µM	?	i	?	?
Cc1ccccc1CNC(=O)CN1C(=O)c2ccccc2S1(=O)=O	i	i	i	i	i	i
CCOc1cc(-c2c(C#N)c(N)nc3c2CCc2ccccc2-3)ccc1O	23µM	?	?	?	?	i
CCOC(=O)C1CCN(C(c2cc3ccc(C)c(C)c3[nH]c2=O)c2nnnn2C2CCCCC2)CC1 (centres undefined)	16µM	i	i	i	?	i
COc1ccc(CCNC(=O)c2cc(-c3ccccc3)nc3ccccc23)cc1OC	23µM	nt	nt	i	nt	nt
Cc1nc(-c2cccc(NC(=O)Nc3ccc([N+](=O)[O-])cc3)c2)no1	i	nt	nt	?	nt	nt
COc1ccc(-c2[nH]ncc2N=Nc2ccccc2)cc1	?	i	?	?	16µM	16µM
O=C(O[C@H]1[C@H](Cc2ccccc2)NS(=O)(=O)[C@H]2CC3C=C[C@]12O3)c1ccc(Br)cc1	?	nt	nt	i	nt	nt
COCCn1c(=O)[nH]c(=O)c2c1nc(-c1ccc(-c3ccc(Cl)cc3[N+](=O)[O-])o1)n2Cc1ccccc1	23µM	5.2µM	?	?	?	?
O=c1[nH]c2ccccc2nc1/C=C/c1ccccc1	i	3.7µM	?	i	i	i
COc1ccc(NC(=O)c2ncoc2-c2ccco2)cc1Cl	i	nt	nt	?	nt	nt
CCOC(=O)/C=c1\s/c(=C\c2ccc(C(=O)OC)cc2)c(=O)n1CC(=O)Nc1ccccc1	i	?	i	i	i	i
c1cc2c3c(cccc3c1)C(N1CCCCCC1)=N2	i	i	i	i	i	i
Cc1c(Cl)cccc1-n1nc(C)c2c(C)cc(=O)n(CC(=O)N3CCCc4ccccc43)c21	i	nt	nt	i	nt	nt
C/C(CC(=O)Nc1ccc(OCc2ccccc2)cc1)=N\NC(=O)C(=O)Nc1cccc(C)c1	?	15µM	i	?	i	i
N#C/C(N=Nc1ccccc1O)=N\Nc1ccccc1O	?	?	i[9.22 µM]	16µM	9.2µM	21µM
CC1CCc2nc3ccccc3c(C(=O)OCC(=O)NC3CCS(=O)(=O)C3)c2C1 (centres undefined)	i	i	i	i	?	i
COC(=O)C1=CN(C(C)C)C=C(C(=O)OC)C1c1cc2c(cc1Br)OCO2	i	14.6µM	?	i	?	i
O=C(NCCS(=O)(=O)N1CCN(C(=O)c2ccco2)CC1)c1ccccc1	i	nt	nt	i	i	i
Cc1cccc(N(C)C(=O)C(Cc2ccccc2)NS(=O)(=O)c2cccc3nsnc23)c1 (centres undefined)	i	nt	nt	i	nt	nt
CCOC(=O)c1[nH]c(C)c(C(=O)OCC(=O)N2CCc3ccccc32)c1C	i	23.1µM	i	i	i	i
CCCCn1c(=N)n(CC(O)COc2ccc(C)cc2)c2ccccc21 (centres undefined)	?	i	i	18µM	11µM	?
CCOC(=O)c1cc2occc2n1CC(=O)N1CCCc2ccccc21	16.4µM	i	i	i	i	i
Cn1c(NC(=O)c2cccnc2)nc2ccccc21	16µM	i	i	i	i	i
CCC(CC)NC(=O)CON=C1c2ccccc2-c2ccccc21	23µM	i	i	i	i	i
COc1ccc(NC(=O)CSc2n[nH]c(-c3ccccn3)n2)cc1	i	?	?	?	?	i
CN(C)C(=O)c1cccc(-c2cnc3c(NC=O)cc(-c4cccc(C(F)(F)F)c4)cn23)c1	?	nt	nt	i	18µM	23µM
c1ccc(CCNc2c3c(nc4ncnn24)CCC3)cc1	12µM	i	i	i	i	i
